Experiment: basal RPMI8226 viability, no added stimulus, profiling panel, cell-based, calcein-AM fluorescence, 48 h, PK04 Diversity Set (AID 1166);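 further: cells grown under basal conditions without added stimulus; test concentration not given here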
Conditions: RPMI8226 myeloma viability, higher = more signal

Row | SMILES | z-score
1 | COCCOC(=O)N1C(=O)[C@@]2(c3cc(C#Cc4ccc(OC)cc4)ccc31)[C@H](c1ccc(OCCO)cc1)N1[C@H](c3ccccc3)[C@H](c3ccccc3)OC(=O)[C@H]1[C@@H]2C(=O)NC[C@H](O)c1ccccc1 | -1.48
2 | CC1CC/C=C\[C@H]2OC34C=CCN(Cc5ccccc5)C(=O)[C@H]3N(CCCCCCO)C(=O)[C@@H]4C2C(=O)O1 (stereo not given in full) | 0.0497
3 | [N-]=[N+]=Nc1ccccc1[C@@H]1OC(c2ccc(OCCCO)cc2)=N[C@]1(CCS(=O)(=O)c1ccccc1)C(=O)NCC(O)CO (stereo not given in full) | 0.274
4 | COC(=O)[C@@]1(Cc2ccccc2)[C@H]2c3cc(C(=O)N(C)C)n(CCSC(=N)N)c3C[C@H]2CN1C(=O)c1ccccc1 | -1.07
5 | CC(C)[Si](C#CCCc1ccccc1)(O[C@H](c1ccccc1)c1cn(Cc2ccccc2)nn1)C(C)C | -0.297
6 | O=C(NCc1ccc(F)cc1)[C@H]1C[C@H]2C(=O)N3CCC[C@H]3C(=O)N2[C@H]1c1ccc(O)cc1 | -0.625
7 | COC(=O)[C@]1(Cc2ccccc2)N=C(c2ccc(OCCCO)cc2)O[C@@H]1c1ccccc1CN=[N+]=[N-] | -3.97
8 | CC(C)C[C@@H]1NC(=O)[C@@H]2C[C@H](C(=O)NCCCCCCNC(=O)CS)[C@H](c3cccc(OCCO)c3)N2C1=O | -0.587
9 | O=C1O[C@@H](c2ccccc2)[C@@H](c2ccccc2)N2[C@@H](c3ccc(OCCO)cc3)[C@]3(C(=O)Nc4ccc(C#CCCO)cc43)[C@@H](C(=O)O)[C@H]12 | 0.926
10 | CCCC[C@H]1C[C@@H]1[C@@H]1N(C(C)=O)[C@H](c2cccc(OC)c2)CC12CC2 | -0.778

Reference: PubChem BioAssay
